# Most compounds without a hit are left out; they make up all but 1.3% or so of the library.
# Rce1 inhib – inhibitors of yeast Ras-converting enzyme | Q03530 | yeast membranes, quenched prenylated peptide cleavage fluorescence | calls only | 290,000 compounds, 0.27% hits | AID 2563;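 active = fall in fluorescence gain of 50% or more versus controls, with final raw signal at or below 3038400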;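 also: plate controls were neutral control wells for no effect and wells lacking membranes for full effect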
# Target sequence (Q03530 whole entry, looked up): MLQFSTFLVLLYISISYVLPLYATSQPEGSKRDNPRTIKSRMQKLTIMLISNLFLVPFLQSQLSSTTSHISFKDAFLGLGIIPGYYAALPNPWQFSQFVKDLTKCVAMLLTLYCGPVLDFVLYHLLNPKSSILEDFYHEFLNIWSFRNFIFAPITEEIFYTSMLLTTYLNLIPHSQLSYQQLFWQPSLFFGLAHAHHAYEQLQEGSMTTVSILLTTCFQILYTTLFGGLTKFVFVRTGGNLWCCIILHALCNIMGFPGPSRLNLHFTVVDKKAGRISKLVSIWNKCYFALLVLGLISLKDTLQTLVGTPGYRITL
# PGC1a acetyl inh – modulators of PGC1a acetylation; U2OS PGC1a acetylation, AlphaScreen anti-acetyl-lysine; with virally co-expressed GCN5 acetyltransferase; 350,000 compounds, 0.17% hits; inhibition, % at 15.6 µM;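 active = every replicate shows inhibition of at least 40%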;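 also: 0% = neutral control wells and 100% = positive control wells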
# AI-2 QS modul – modulators of Vibrio harveyi AI-2 quorum sensing system; Vibrio harveyi JMH597 AI-2 luminescence/OD600 ratio, 9 h; stronger effect = lower value; strain lacks LuxN and CqsS sensors; 0 = neutral-control median; activity change, % at 7.5 µM; 300,000 compounds, 0.4% hits; AID 2094; in the data active = activity change below about -75%, passing the limit was not always enough;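 also: luminescence divided by OD600 gain over 9 h not by final OD600 alone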
# HIF act – HIF pathway transcriptional activation. U2OS HRE-luciferase reporter, luminescence; normalized: DMSO 0%, desferrioxamine 100%. activation, % at 7.5 µM (by protocol). 300,000 compounds, 0.32% hits. AID 1910;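 active = mean activation of at least 10% of the iron chelator positive control signal, with at least half of replicates also reaching 10%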
# C2C12 statin – suppression of simvastatin myotoxicity; C2C12 myotubes + simvastatin, ATP luminescence, 48 h; scaled: DMSO 0, geranylgeraniol control 100; 330,000 compounds, 0.78% hits; AID 602340; rescue of ATP level, % at 7.49 µM;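 active = mean ATP rescue above about 67%, or every replicate alone reaching that limit, limit read from the data, passing the limit was not always enough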;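 also: myotubes were challenged with 10 µM simvastatin during compound exposure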
# * = called active by the depositor; i = inactive; . = not tested or not shown; + = active, no number.
SMILES,Rce1 inhib,PGC1a acetyl inh,AI-2 QS modul,HIF act,C2C12 statin
Cc1cc(=O)n2c(ccc3ccccc32)c1C#N,i,9,16,-1,21
CC1CCc2sc(C(=O)Nc3nnc(SCc4ccc(F)cc4)s3)cc2C1 (configuration not stated),i,94*,12,0,.
C=CC(=O)N1C/C(=C/c2ccc(F)cc2)C(=O)/C(=C\c2ccc(F)cc2)C1,.,83*,.,.,17
C(=N\Nc1nc2ccccc2[nH]1)/c1ccccn1,i,.,9,4,.
COc1ccc(Cl)cc1C(=O)Nc1ccc2c(c1)OCO2,+,3,9,4,16
CNC[C@@H]1OCCCC[C@H](C)Oc2ccc(NS(=O)(=O)c3cn(C)cn3)cc2C(=O)N([C@@H](C)CO)C[C@H]1C,.,-6,.,.,.
Cc1nc(N2CCCCC2)c2c(C)c(C(=O)Nc3ccccc3C(F)(F)F)sc2n1,+,.,3,0,.
COCC#Cc1ccc([C@H]2[C@@H](CO)N3C(=O)CN(C(=O)Nc4ccc(F)cc4)C[C@@H]23)cc1,.,-4,.,.,.
COc1ccccc1CNC(=O)CN(C)S(=O)(=O)c1cccc2cccnc12,i,10,10,0,.
O=S(=O)(c1ccc(F)cc1)N1CCCCN2[C@@H](CO)[C@H](c3ccc(C#CC4CCCC4)cc3)[C@@H]2C1,.,-18,.,.,.
CCOc1ccc(-c2c(C(=O)N/N=C/c3cccs3)nnn2-c2nonc2N)cc1,+,11,19,-1,-1
CCN(C(=O)COC(=O)c1cc(-c2cccs2)nc2ccccc12)C1CCS(=O)(=O)C1 (configuration not stated),+,4,14,0,.
C/C=C/c1ccc(OCCCNC(C)CC)c(OC)c1 (configuration not stated),i,-4,10,-1,99*
COCCNC(=O)CCc1c(C)nc2c(c(C)nn2-c2ccc(C)c(C)c2)c1C,i,78*,26,-1,-8
CN1C(=O)c2cc(NC(=O)C3CCC3)ccc2OC[C@H]2O[C@H](CC(=O)NCC3CCCCC3)CC[C@H]21,.,-1,.,.,.
O=C(NC1CCCC1)C(c1ccc(F)cc1)N(C(=O)Cc1cccs1)c1ccc2c(c1)OCCO2 (configuration not stated),i,3,14,.,26
Cc1[nH]nc2c1C(c1ccc(F)cc1)C1=C(CC(C)(C)CC1=O)N2 (configuration not stated),+,-6,-3,0,35
O=C(Nc1ccccc1)Nc1cccc2nsnc12,i,.,10,11*,.
C[C@H](CO)N1C[C@H](C)[C@@H](CN(C)Cc2ccc(C(F)(F)F)cc2)Oc2ccc(NC(=O)CCCCCC(=O)Nc3ccccc3N)cc2CC1=O,.,4,.,.,106*
O=C(O)c1ccc(N/N=C/C(Br)=C/c2ccccc2)cc1,i,-54,-94*,5,15
O=C(NC(=S)Nc1nc(-c2ccc(Br)cc2)cs1)c1ccco1,.,.,21,0,.
CCOC(=O)c1[nH]cnc1N=Nc1c(O)ccc2ccccc12,i,.,21,38*,.
Cc1ccc(-c2nnn(CC(=O)N(CCO)C(C(=O)NC3CCCCC3)c3ccncc3)n2)o1 (configuration not stated),i,-3,13,0,.
Cc1ccc(S(=O)(=O)N(C)C[C@@H]2Oc3ccc(NC(=O)CCC(F)(F)F)cc3C(=O)N([C@@H](C)CO)C[C@H]2C)cc1,.,25,.,.,15
Cc1cc(-c2nc3ncccc3o2)ccc1NC(=O)c1ccc([N+](=O)[O-])o1,.,-10,.,.,-16
SMILES,Rce1 inhib,PGC1a acetyl inh,AI-2 QS modul,HIF act,C2C12 statin
CC(=O)Nc1ccc2c(c1)C(=O)N(C)[C@@H]1CC[C@H](CC(=O)NCc3ccc4c(c3)OCO4)O[C@@H]1CO2,.,-2,.,.,-18
Cc1ccc(NC(=S)NCCSc2ccc(Cl)cc2)cc1,i,1,-1,0,.
CCO[C@@H]1OC(C(=O)O)=C[C@H](c2csc3ccccc23)[C@H]1CCCO,i,9,0,0,3
Cc1noc(C)c1NC(=O)Nc1ccc2c(c1)CC(=O)N([C@@H](C)CO)C[C@H](C)[C@@H](CN(C)Cc1ccc(C(=O)Nc3ccccc3N)cc1)O2,.,-3,.,.,.
O=C(NCc1cccs1)Nc1cccc(Cl)c1,i,5,-91*,-5,-13
COc1ccc(C(=O)NC2=Nc3ccccc3N=C(C)C2c2ccccc2)cc1 (configuration not stated),i,-55,11,25*,9
C[C@H](CO)N1C[C@H](C)[C@@H](CN(C)C(=O)Nc2ccccc2)OCCCC[C@H](C)Oc2ccc(NC(=O)CCC(F)(F)F)cc2C1=O,.,0,.,.,.
CC(C)OC(=O)n1c(=S)oc2ccccc21,i,19,1,0,1
Cc1ccc(N(C(=O)Cn2nnc3ccccc32)C(C(=O)NCc2ccco2)c2ccc(C)o2)cc1 (configuration not stated),i,0,12,1,130*
O=C(Cc1n[nH]c(=O)c2ccccc12)NCc1ccc(Cl)cc1,i,6,25,0,4
CC1CC/C(=C\c2ccc3c(c2)OCO3)C(=O)/C1=C/c1ccc2c(c1)OCO2 (configuration not stated),i,6,0,0,207*
C[C@@H]1CN([C@H](C)CO)C(=O)Cc2cc(NS(=O)(=O)c3ccc(Cl)cc3)ccc2O[C@@H]1CN(C)S(C)(=O)=O,.,-10,.,.,-28
Cc1ccc(/C=N\Nc2nc3ccc(Cl)cc3[nH]2)o1,i,-9,13,13*,.
Nc1ccc(C(=O)N/N=C/c2cn(Cc3ccccc3F)c3ccccc23)cc1,i,.,15,0,-14
CCOC(=O)c1oc2cccc(OC(C)=O)c2c1C,i,1,2,1,147*
Cc1nc(C(=O)Nc2ccc(Cl)cc2Cl)nn1-c1cc(OC(C)C)c(Cl)cc1Cl,i,.,17,15*,.
Cc1c(Nc2nc(-c3ccc(Cl)cc3)cs2)c(=O)n(-c2ccccc2)n1C,i,-8,-86*,0,6
O=C(Oc1ccc(C(=S)N2CCOCC2)cc1Br)c1ccccc1F,i,-7,-14,0,149*
O=C(C#Cc1ccccc1)c1ccco1,i,.,-94*,-4,-728
C[C@@H]1CN([C@@H](C)CO)C(=O)c2c(c3ccccc3n2C)-c2ccccc2CO[C@H]1CN(C)Cc1ccccc1C(F)(F)F,.,-3,.,.,.
C[C@@H]1CCCCO[C@H](CN(C)S(=O)(=O)c2ccc(F)cc2)[C@H](C)CN([C@@H](C)CO)C(=O)c2cc(NS(C)(=O)=O)ccc2O1,.,3,.,.,81*
O=C(O)c1ccc(CN(c2ccccn2)S(=O)(=O)c2ccccc2)cc1,+,-7,21,0,-7
COCC#Cc1cnc2c(c1)C(=O)N([C@@H](C)CO)C[C@H](C)[C@H](CN(C)Cc1ccc(-c3ccccc3)cc1)O2,.,-11,.,.,31
O=C(NNC(=O)c1cnccn1)c1ccc(Cl)c(Cl)c1,i,.,-288*,0,-1
CN(C)S(=O)(=O)c1ccc(C(=O)OCC2CC2(Cl)Cl)cc1 (configuration not stated),i,.,-77*,0,9
O=C(CN1C2=NCCCN2c2ccccc21)c1ccc(Br)s1,i,-17,23,0,115*
COc1cc(-c2c(C#N)c(N)nc3c2c(C)nn3-c2ccc(C)c(C)c2)cc(OC)c1OC,+,7,22,-1,3

# Screening results (PubChem BioAssay)
